Screens as filed in PubChem BioAssay.
Pf Dd2 growth – blocks in vitro growth of P. falciparum Dd2; P. falciparum Dd2 growth, SYBR Green, 72 h; Potency, µM (doses to about 28.9 µM), hits mostly inhibitors; hit rate 4.3% among 120,000; active = well fitted inhibition curve with a large enough effect; note: nearly all actives have a fitted effect of over 65% in size
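Readout: SYBR Green fluorescence, 485 nm excitation, 535 nm emission, after ~16 h lysis at 37C. Before that, Dd2-infected red cells (2.5% hematocrit) grew 72 h with compound, 29 uM top final concentration.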
Of the large screens only hits and unclear results are named; the others gave an inactive call. The full list was thinned out, with hits kept by preference.

O=C(O)c1ccc([S+](=O)([O-])N2CC(COc3ccccc3)C3(CN(c4ccccc4)C3)C2)cc1 (centres undefined)	none
Cc1ccc(/C=C/C(=O)Nc2ccc3nc(N4CCC(C)CC4)cc(C)c3c2)cc1	none
CC1CCN(C(=O)c2c(NC(=O)c3ccccc3F)sc3c2CCC(C(C)(C)C)C3)CC1 (centres undefined)	Pf Dd2 growth 8.91µM
O=C(COc1ccc(F)cc1)NC1CCN(c2cc(C(F)(F)F)ncn2)CC1	Pf Dd2 growth 5.6µM
Cc1c(-c2cccc(NC(=O)Nc3ccc(Cl)cc3)c2)nc2ncccn12	none
COc1ccc(-c2noc(-c3nc(-c4cccnc4)no3)n2)cc1OC	none
COc1cc2nc(SCC(=O)Nc3cccc(C)c3)n3nc(CCn4c(C)nc5ccccc54)nc3c2cc1OC	Pf Dd2 growth 2.2µM
COCc1ccc2c(c1)c(OC(C)(C)C(=O)NCC[S+](C)(=O)[O-])nn2Cc1ccccc1	none
COCC(=O)NC[C@H]1COCc2nc3cc(S(C)(=O)=O)ccc3n21	none
CC[C@H]1CN(C(=O)Nc2cccc(OC)c2)CC[C@H]1CC(=O)NCCN1CCOCC1	none
CC(C)(CNc1ccc(-c2nc(C3CC3)no2)cn1)N1CCOCC1	none
O=C(NCc1cccnc1)C1CCC(=O)N(Cc2cccc(C(F)(F)F)c2)C1 (centres undefined)	none
O=C(NCc1ccccc1)N1CCC(N2CC(OCC3CC3)C23CCOCC3)CC1 (centres undefined)	none
CC(C)c1ccc(NC(=O)c2ccc(F)c(S(=O)(=O)N3CCN(c4ccccc4F)CC3)c2)cc1	none
Fc1ccc(CN2Cc3[nH]cnc3C[C@H]2c2nc(-c3ccc(Cl)cc3)no2)cc1	none
COc1ccc(C(=O)N2CCC(C(=O)N3CCCCCCNC(=O)CC3)CC2)c(OC)n1	none
CC(C)c1ccc(S(=O)(=O)N2C[C@@H](F)C[C@H]2C(=O)N2CCOCC2)cc1	none
Cc1ccc(CCNC(=O)c2ccc(Nc3nc4ccccc4n4nnnc34)cc2)cc1	none
O=C(c1ccc(Cl)cc1)N1CCC(OC2CCN(Cc3cccnc3)CC2)CC1	none
O=C(Cc1ccccc1)N1CCC(c2noc(-c3ccncc3)n2)C1 (centres undefined)	none
CCOC(=O)c1c(NC(=O)C2c3ccccc3Oc3ccccc32)sc2c1CCC(CC)C2 (centres undefined)	none
Cc1cccc(Cn2cc(S(=O)(=O)c3cccc(C)c3)c(=O)c3cc(F)c(N4CCOCC4)cc32)c1	none
O=C(c1nc(-c2cccc(C(F)(F)F)c2)c2ccccn12)N1CCN(c2ncccn2)CC1	none
CCC(=O)N1CCCC(c2nc(-c3cccnn3)no2)C1 (centres undefined)	none
O=C1COc2ccc(-c3ccncc3)nc2CN1CCOc1ccccc1	none
Cc1ccccc1CN1C[C@@H]2C(=O)N(CCc3ccccc3)C(=O)[C@@H]2C1	none
COc1ccccc1CNC(=O)[C@@H]1Cc2cn(C)c3cccc(c23)[C@H](CC(C)C)N1	none
Cc1cccc(-n2ncc(C(=O)NCc3ccccn3)c2C2CCN(C(=O)OC(C)(C)C)CC2)c1	Pf Dd2 growth 10µM
O=C(c1cc(-c2ccc(Cl)cc2Cl)c2cccn2n1)N1CCN(c2ncccn2)CC1	none
COc1ccc(Cn2c(SCc3ccc(C(=O)NCc4ccc(C)cc4)cc3)nc3cccnc32)cc1	Pf Dd2 growth 10µM
CN(C)c1nc2c(c(=O)[nH]1)CCN(Cc1ccc(F)cc1F)CC2	none
CC(C)(C)c1ccc(NC(=O)O[C@@H]2CO[C@H]3[C@@H]2OC[C@@H]3Nc2nccc(C(C)(C)C)n2)cc1	none
Cc1ccccc1NC1CCn2c(nc(C)c2C(=O)Nc2ccccc2)C1 (centres undefined)	none
CO[C@H]1C[C@@H](O)C12CCN(C(=O)CCc1cn3ccccc3n1)CC2	none
CC1=C[C@@H](CNC(=O)C2CCCCC2)[C@H](C(C)C)C[C@H]1Cc1nc2c(C)cccc2[nH]1	none
COc1cccc(Nc2ccc3c(n2)C(C)(C(=O)NCCc2ccccn2)CN(C)C3)c1 (centres undefined)	Pf Dd2 growth 3.2µM
COc1ccccc1N1CCN(C(=O)c2cc3c(-c4ccccc4F)nn(C)c3s2)CC1	Pf Dd2 growth 11µM
O=C1CCN(C(=O)CCc2ccccc2)CCCOCCN1	none
O=C(NCc1c[nH]c2ncccc12)c1ccc(Cl)cc1	none
COC(=O)CNC(=O)C1CN(c2ccc(F)cc2)C(=O)N1 (centres undefined)	none
COc1cccc(NC(=O)Cn2c(C)cc3nc4n(c(=O)c32)CCCC4)c1	none
O=C(Cc1ccc2c(c1)OCO2)N1CCc2[nH]nc(-c3ccccc3F)c2C1	none
Nc1ccsc1C(=O)N[C@@H]1COCC[C@@H]1OCc1cscn1	none
O=C(NC1CC1)c1ccc2nnc(-c3cccnc3)n2c1	none
Cc1nc(CN2C[C@H](C(=O)NCc3cccc(F)c3)C[C@@H]2c2ccc(F)cc2)cs1	Pf Dd2 growth 14µM
Cc1c(Cl)cccc1-n1ncc(C(=O)NC2CCCCC2)c1C1CCN(C(=O)OC(C)(C)C)CC1	none
c1cncc(CN2CCOC[C@H]2c2ncc(-c3cccnc3)[nH]2)c1	none
COc1ccc(/C=C\c2onc(C)c2S(=O)(=O)N2CCC(C(=O)Nc3cccc(OC)c3)CC2)cc1	Pf Dd2 growth 8.9µM
COc1ccc(CCC(=O)N2CCCC(c3nc(C4CCOCC4)no3)C2)cc1 (centres undefined)	none
O=c1[nH]cccc1-n1ccnc1-c1cccc(Cl)c1	none
N[C@@H]1CC[C@H](C(=O)NCc2csc(N3CCCC3)n2)C1	Pf Dd2 growth 11.2µM
COCCN1C(=O)c2ccccc2C(C(=O)NCc2ccccc2F)C12CCCCC2 (centres undefined)	none
O=C(CN1CCCc2nc(C3CC3)ncc2C1=O)NCC1CC1	none
CC(=O)N1CCC2(CC1)CN(C(=O)c1ccc(Cl)cc1)CCO2	none
Cc1noc2ccc(-c3ccc(CO)cc3)nc12	none
Cc1ccc(C)c(NC2=C(c3ccc(C(F)(F)F)cc3)C(=O)c3ccccc32)c1	Pf Dd2 growth 1.4µM
CCNC(=O)CC1=C2CCCCC2NC1=O (centres undefined)	none
COc1ccc(-c2cnc3n2CC(C(=O)N2CCOCC2)CC3)cc1 (centres undefined)	none
N#Cc1cccc(CN2Cc3[nH]cnc3C[C@H]2c2nc(-c3ccccc3)no2)c1	none
Cc1nn(-c2cccc(Br)c2)c(C)c1[C@@H]1C=C[C@@H](NC(=O)CC(C)(C)CC(=O)O)C1	Pf Dd2 growth 8.91µM
COc1ccc(C2(C(=O)NCC34CCCC=C3NC(=O)CC4)CC2)cc1 (centres undefined)	none
CNC(=O)[C@@H]1CN(C(=O)c2cccnc2)C[C@H]1COC	none
COc1cccc(CN2C(=O)OC3(CCN(Cc4c[nH]c5ccccc45)CC3)C2(C)c2cccnc2)c1 (centres undefined)	Pf Dd2 growth 0.79µM
CCOc1ccc(C(=O)Nc2ccc3nc(SCC(=O)N(C)c4ccccc4)sc3c2)cc1	Pf Dd2 growth 8.9µM
COc1ccccc1Oc1ncccc1CNC(=O)[C@@H]1CCCN1C(C)=O	none
O=C(c1cccc(F)c1)N1CCOc2ccc(CN3CCc4ccccc4C3)cc2C1	Pf Dd2 growth 7.94µM
Cn1cccc1CN1CCC(N2CCOC2=O)CC1	none
COCc1noc([C@@H]2CN(Cc3ccncc3F)C[C@H]2COC)n1	none
COc1ccc(-c2nnc3ccc(N4CCc5ccccc5CC4)nn23)nc1	none
